Laboratory results: PubChem BioAssay (EPA / NIEHS)
The source made the active and inactive calls. Rule for the calls: active = hit-call score of the fitted dose curve at least 0.9, where 1 is the maximum; inactive = score below 0.9.

Molecular target: Transcription factor Sp1 (Homo sapiens) (UniProt P08047)
Test: ATG_Sp1_CIS: Attagene CIS-FACTORIAL HepG2 Assay for human Specificity Protein 1 (Sp1) (AID 2282961)
Conditions: HepG2 Sp1 cis-reporter transcription, actives raise or lower the signal
In short: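 After transient transfection of HepG2 cells with cis-promoter reporter units and 24 h chemical treatment, reporter transcripts were quantified by RT-PCR and capillary electrophoresis fluorescence. Gain- and loss-of-signal fitted against DMSO.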

Sequence of Transcription factor Sp1 (Homo sapiens) (P08047 whole entry, looked up): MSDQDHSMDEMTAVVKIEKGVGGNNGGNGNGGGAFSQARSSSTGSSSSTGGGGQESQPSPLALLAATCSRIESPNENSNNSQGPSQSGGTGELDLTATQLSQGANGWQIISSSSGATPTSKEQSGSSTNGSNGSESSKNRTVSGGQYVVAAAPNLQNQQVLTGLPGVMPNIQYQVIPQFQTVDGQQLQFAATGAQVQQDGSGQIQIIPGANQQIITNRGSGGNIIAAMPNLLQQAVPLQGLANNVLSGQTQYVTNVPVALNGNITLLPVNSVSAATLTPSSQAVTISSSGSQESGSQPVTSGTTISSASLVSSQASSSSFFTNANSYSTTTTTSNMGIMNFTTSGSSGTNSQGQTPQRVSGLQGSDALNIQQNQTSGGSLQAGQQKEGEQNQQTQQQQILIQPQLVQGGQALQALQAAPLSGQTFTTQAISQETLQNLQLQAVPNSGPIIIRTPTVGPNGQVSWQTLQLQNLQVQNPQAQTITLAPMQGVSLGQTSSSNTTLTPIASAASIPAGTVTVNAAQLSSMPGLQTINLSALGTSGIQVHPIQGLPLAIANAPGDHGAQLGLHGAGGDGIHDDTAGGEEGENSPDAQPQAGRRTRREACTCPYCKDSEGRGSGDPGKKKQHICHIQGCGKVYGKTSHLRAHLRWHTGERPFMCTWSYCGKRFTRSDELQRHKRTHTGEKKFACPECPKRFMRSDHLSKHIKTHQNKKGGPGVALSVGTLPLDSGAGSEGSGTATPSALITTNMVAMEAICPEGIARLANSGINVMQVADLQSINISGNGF

SMILES | outcome | AC50
CC1(C)S[C@@H]2[C@H](NC(=O)[C@H](N)c3ccccc3)C(=O)N2[C@H]1C(=O)O | inactive | 
CCC(C)(CCC(C)C)C(=O)O (configuration not stated) | inactive | 
CCCc1c(OCCCCc2nn[nH]n2)ccc(C(C)=O)c1O | inactive | 
Clc1ccccn1 | inactive | 
c1cc(N(CC2CO2)CC2CO2)ccc1Cc1ccc(N(CC2CO2)CC2CO2)cc1 (configuration not stated) |  | 5.73 µM (active)
O=C(O)Cc1c[nH]c2ccccc12 | inactive | 
NCc1ccccc1 | inactive | 
CCCCn1cc[n+](C)c1 | inactive | 
CC(C)CC(=O)O | inactive | 
Cc1cc(O)cc(C)c1Cl |  | 109 µM (active)
CC(C)n1c(/C=C/[C@@H](O)C[C@@H](O)CC(=O)O)c(-c2ccc(F)cc2)c2ccccc21 | inactive | 
CC1=C(CC=O)C(C)(C)CCC1 | inactive | 
CC(O)(P(=O)(O)O)P(=O)(O)O | inactive | 
Cc1cccnc1 | inactive | 
Cc1ccccc1S(N)(=O)=O | inactive | 
OCCOCCOCCOCCOCCO | inactive | 
C1=CCC=C1 | inactive | 
CN(C)CCCN1c2ccccc2CCc2ccc(Cl)cc21 | inactive | 
C[C@H]1C[C@H]2[C@@H]3CCC4=CC(=O)C=C[C@]4(C)[C@@]3(F)[C@@H](O)C[C@]2(C)[C@@]1(O)C(=O)CO | inactive | 
COC(OC)C(C)c1ccccc1 (configuration not stated) | inactive | 
COCCCN | inactive | 
CC1=CCCC(C)(C)C12CCC(C)O2 (configuration not stated) | inactive | 
OCCN(CCO)c1cccc(Cl)c1 | inactive | 
O=C(O)c1nc(Cl)c(Cl)c(Cl)c1Cl | inactive | 
CC=CC(=O)O | inactive | 

System: not listed separately
Test: ATG_SREBP_CIS: Attagene CIS-FACTORIAL HepG2 Assay for human Sterol Regulatory Element Binding (SREBP) (AID 2282962)
Conditions: HepG2 Attagene cis-factorial SREBP reporter, mRNA; actives raise or lower the signal
In short: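 Twenty-four hours after chemical dosing of transfected HepG2 cultures, reporter RNA was converted to cDNA, amplified, end-labelled with 6-FAM and resolved by capillary electrophoresis. Responses were fitted relative to DMSO.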

SMILES | outcome | AC50
CCC(C)(CCC(C)C)C(=O)O (configuration not stated) | inactive | 
Cc1cc(C)c(S(=O)(=O)O)cc1N=Nc1cc(S(=O)(=O)O)c2ccccc2c1O | inactive | 
CCCc1c(OCCCCc2nn[nH]n2)ccc(C(C)=O)c1O |  | 37.4 µM (active)
c1cc(N(CC2CO2)CC2CO2)ccc1Cc1ccc(N(CC2CO2)CC2CO2)cc1 (configuration not stated) |  | 26.4 µM (active)
CCCCCCOC(=O)CCCCCCCC(=O)OCCCCCC | inactive | 
O=C(O)Cc1c[nH]c2ccccc12 | inactive | 
NCc1ccccc1 | inactive | 
CCCCn1cc[n+](C)c1 | inactive | 
CC(C)CC(=O)O | inactive | 
C[Si](C)(C)O[Si](C)(C)O[Si](C)(C)C | inactive | 
Cc1cc(O)cc(C)c1Cl | inactive | 
CC(C)n1c(/C=C/[C@@H](O)C[C@@H](O)CC(=O)O)c(-c2ccc(F)cc2)c2ccccc21 |  | 0.284 µM (active)
CC(O)(P(=O)(O)O)P(=O)(O)O | inactive | 
Cc1ccccc1S(N)(=O)=O | inactive | 
C=C(C)C(=O)OCC1CCCO1 (configuration not stated) | inactive | 
OCCOCCOCCOCCOCCO | inactive | 
C1=CCC=C1 | inactive | 
CCCOCCC | inactive | 
CN(C)CCCN1c2ccccc2CCc2ccc(Cl)cc21 |  | 15.8 µM (active)
CC/C=C\CC1=C(C)CCC1=O | inactive | 
C[C@H]1C[C@H]2[C@@H]3CCC4=CC(=O)C=C[C@]4(C)[C@@]3(F)[C@@H](O)C[C@]2(C)[C@@]1(O)C(=O)CO | inactive | 
F[B-](F)(F)F | inactive | 
COCCCN | inactive | 
CC1=CCCC(C)(C)C12CCC(C)O2 (configuration not stated) | inactive | 
COc1ccccc1OCC(O)CO (configuration not stated) | inactive | 
OCCN(CCO)c1cccc(Cl)c1 | inactive | 
O=C(O)c1nc(Cl)c(Cl)c(Cl)c1Cl | inactive | 
CC=CC(=O)O | inactive | 

Molecular target: Signal transducer and activator of transcription 3 (Homo sapiens) (UniProt P40763)
Test: ATG_STAT3_CIS: Attagene CIS-FACTORIAL HepG2 Assay for human Signal Transducer and Activator of Transcription 3 (STAT3) (AID 2282963)
Conditions: HepG2, Attagene cis-factorial STAT3 reporter transcription; actives raise or lower the signal
In short: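 After a 24 h compound incubation, total RNA from MRTU-transfected HepG2 cells was converted to cDNA and reporter sequences PCR-amplified, labelled and profiled by capillary electrophoresis. Gain and loss of signal were referenced to DMSO.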

Sequence of Signal transducer and activator of transcription 3 (Homo sapiens) (P40763 whole entry, looked up): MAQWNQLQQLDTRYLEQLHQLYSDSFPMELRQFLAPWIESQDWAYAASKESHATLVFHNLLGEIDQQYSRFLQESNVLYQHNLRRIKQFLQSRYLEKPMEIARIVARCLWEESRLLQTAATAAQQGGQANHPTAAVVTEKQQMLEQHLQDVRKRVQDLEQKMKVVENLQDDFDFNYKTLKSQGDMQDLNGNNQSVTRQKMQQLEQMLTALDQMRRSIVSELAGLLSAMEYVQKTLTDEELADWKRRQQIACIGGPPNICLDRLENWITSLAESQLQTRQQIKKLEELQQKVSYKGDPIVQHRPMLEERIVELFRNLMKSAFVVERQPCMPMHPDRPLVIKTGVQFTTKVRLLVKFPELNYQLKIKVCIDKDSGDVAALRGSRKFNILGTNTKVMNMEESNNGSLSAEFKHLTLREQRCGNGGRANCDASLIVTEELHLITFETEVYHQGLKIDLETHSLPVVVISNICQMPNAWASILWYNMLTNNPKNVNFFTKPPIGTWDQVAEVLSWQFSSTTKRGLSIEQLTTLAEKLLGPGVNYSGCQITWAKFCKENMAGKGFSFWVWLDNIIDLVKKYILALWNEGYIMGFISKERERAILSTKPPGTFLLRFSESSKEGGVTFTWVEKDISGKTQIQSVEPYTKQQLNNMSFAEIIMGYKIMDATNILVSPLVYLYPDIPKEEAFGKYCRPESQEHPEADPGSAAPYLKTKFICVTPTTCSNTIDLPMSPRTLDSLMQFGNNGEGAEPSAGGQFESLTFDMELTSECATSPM

SMILES | outcome
CC1(C)S[C@@H]2[C@H](NC(=O)[C@H](N)c3ccccc3)C(=O)N2[C@H]1C(=O)O | inactive
CCC(C)(CCC(C)C)C(=O)O (configuration not stated) | inactive
Cc1cc(C)c(S(=O)(=O)O)cc1N=Nc1cc(S(=O)(=O)O)c2ccccc2c1O | inactive
CCCc1c(OCCCCc2nn[nH]n2)ccc(C(C)=O)c1O | inactive
Clc1ccccn1 | inactive
c1cc(N(CC2CO2)CC2CO2)ccc1Cc1ccc(N(CC2CO2)CC2CO2)cc1 (configuration not stated) | inactive
CCCCCCOC(=O)CCCCCCCC(=O)OCCCCCC | inactive
CC1=NN(c2cc(Cl)c(S(=O)(=O)O)cc2Cl)C(=O)C1N=Nc1ccc(S(=O)(=O)O)cc1 (configuration not stated) | inactive
O=C(O)Cc1c[nH]c2ccccc12 | inactive
CCCCCCCCCCC1CO1 (configuration not stated) | inactive
NCc1ccccc1 | inactive
O=[N+]([O-])c1ccc2nc[nH]c2c1 | inactive
CCCCn1cc[n+](C)c1 | inactive
CC(C)CC(=O)O | inactive
C[Si](C)(C)O[Si](C)(C)O[Si](C)(C)C | inactive
Cc1cc(O)cc(C)c1Cl | inactive
CC(C)n1c(/C=C/[C@@H](O)C[C@@H](O)CC(=O)O)c(-c2ccc(F)cc2)c2ccccc21 | inactive
CC1=C(CC=O)C(C)(C)CCC1 | inactive
CC(O)(P(=O)(O)O)P(=O)(O)O | inactive
Cc1cccnc1 | inactive

SMILES | outcome
Cc1ccccc1S(N)(=O)=O | inactive
C=C(C)C(=O)OCC1CCCO1 (configuration not stated) | inactive
OCCOCCOCCOCCOCCO | inactive
C1=CCC=C1 | inactive
CC(C)CC(=O)CC(C)CC(C)C (configuration not stated) | inactive
CCCOCCC | inactive
CN(C)CCC(c1ccc(Cl)cc1)c1ccccn1 (configuration not stated) | inactive
CN(C)CCCN1c2ccccc2CCc2ccc(Cl)cc21 | inactive
CC/C=C\CC1=C(C)CCC1=O | inactive
C[C@H]1C[C@H]2[C@@H]3CCC4=CC(=O)C=C[C@]4(C)[C@@]3(F)[C@@H](O)C[C@]2(C)[C@@]1(O)C(=O)CO | inactive
COC(OC)C(C)c1ccccc1 (configuration not stated) | inactive
F[B-](F)(F)F | inactive
COCCCN | inactive
CC1=CCCC(C)(C)C12CCC(C)O2 (configuration not stated) | inactive
CC(=O)c1nccs1 | inactive
COc1ccccc1OCC(O)CO (configuration not stated) | inactive
OCCN(CCO)c1cccc(Cl)c1 | inactive
O=C(O)c1nc(Cl)c(Cl)c(Cl)c1Cl | inactive
CC=CC(=O)O | inactive
